Source: PubChem BioAssay AID1159580 (chemical genetic matrix, 2015)
Values joined by “and” are separate entries in the source; they are usually repeats but may differ in a detail not shown here. Identical values can stand only once. The whole screen tested about 5,500 compounds, of which about 2,000 (36%) were called active. Roughly 18% stayed inconclusive and do not appear here. Cut-off read from the data, not from the text of the source: active = normalized growth mostly below about 0.91 (no sharp cut-off); inconclusive = no clear call, values can overlap the other calls; inactive = mostly above about 0.92. The list shows a part of the results.

Assay: chemical genetic growth profiling, strain panel (AID 1159580);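 note: tested at 20 µM; growth read once vehicle control cultures reached saturation at 30 °C; 1 = growth at the plate median or of vehicle wells; lower values mean less growth of the strain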
Conditions: growth OD

Measured: normalized growth

CN(C)C(=O)C(CCN1CCC(O)(c2ccc(Cl)cc2)CC1)(c1ccccc1)c1ccccc1
inactive: S. cerevisiae deletion strains, locus YJR075W, strain HOC1, stronger effect = lower value 1.01 and 0.984 | S. cerevisiae deletion strains, locus YKL009W, strain mrt4, stronger effect = lower value 1.01 | S. cerevisiae deletion strains, locus YKL068W, stronger effect = lower value 1 | S. cerevisiae deletion strains, locus YKL085W, strain MDH1 (second series), stronger effect = lower value 1.01 | S. cerevisiae deletion strains, locus YKL085W, strain MDH1, stronger effect = lower value 1.01 | S. cerevisiae deletion strains, locus YKL160W, strain elf1, stronger effect = lower value 0.973 | S. cerevisiae deletion strains, locus YKL190W, strain CNB1, stronger effect = lower value 0.997 | S. cerevisiae deletion strains, locus YKR001C, strain vps1, stronger effect = lower value 1.01 | S. cerevisiae deletion strains, locus YKR026C, strain gcn3, stronger effect = lower value 0.997 | S. cerevisiae deletion strains, locus YKR091W, strain srl3, stronger effect = lower value 0.991 | S. cerevisiae deletion strains, locus YLL001W, strain dnm1, stronger effect = lower value 0.971 | S. cerevisiae deletion strains, locus YLL026W, stronger effect = lower value 0.987 | S. cerevisiae deletion strains, locus YLL041C, strain sdh2, stronger effect = lower value 1 | S. cerevisiae deletion strains, locus YLR027C, strain aat2, stronger effect = lower value 0.976 | S. cerevisiae deletion strains, locus YLR039C, strain RIC1, stronger effect = lower value 1.05 | S. cerevisiae deletion strains, locus YLR058C, strain SHM2, stronger effect = lower value 1 | S. cerevisiae deletion strains, locus YLR102C, strain apc9, stronger effect = lower value 1.01 | S. cerevisiae deletion strains, locus YLR113W, strain HOG1, stronger effect = lower value 0.988 | S. cerevisiae deletion strains, locus YLR221C, strain rsa3, stronger effect = lower value 1 | S. cerevisiae deletion strains, locus YLR258W, strain gsy2, stronger effect = lower value 0.995 | S. cerevisiae deletion strains, locus YLR262C, strain YPT6 (second series), stronger effect = lower value 1.03 | S. cerevisiae deletion strains, locus YLR262C, strain YPT6, stronger effect = lower value 0.991 | S. cerevisiae deletion strains, locus YLR268W, strain sec22, stronger effect = lower value 1.04 | S. cerevisiae deletion strains, locus YLR320W, strain mms22, stronger effect = lower value 0.932 | S. cerevisiae deletion strains, locus YLR330W, strain CHS5, stronger effect = lower value 0.993 | S. cerevisiae deletion strains, locus YLR342W, strain FKS1 (second series), stronger effect = lower value 0.946 | S. cerevisiae deletion strains, locus YLR342W, strain FKS1, stronger effect = lower value 0.955 | S. cerevisiae deletion strains, locus YLR357W, strain rsc2, stronger effect = lower value 0.994 | S. cerevisiae deletion strains, locus YLR370C, strain arc18, stronger effect = lower value 1 | S. cerevisiae deletion strains, locus YLR371W, strain rom2, stronger effect = lower value 1.01 | S. cerevisiae deletion strains, locus YLR384C, strain iki3, stronger effect = lower value 0.996 | S. cerevisiae deletion strains, locus YLR418C, strain cdc73, stronger effect = lower value 0.979 | S. cerevisiae deletion strains, locus YML016C, strain PPZ1, stronger effect = lower value 0.998 | S. cerevisiae deletion strains, locus YML032C, strain rad52, stronger effect = lower value 1.01 | S. cerevisiae deletion strains, locus YML120C, strain ndi1, stronger effect = lower value 0.993 | S. cerevisiae deletion strains, locus YML124C, strain tub3, stronger effect = lower value 1.01 | S. cerevisiae deletion strains, locus YMR058W, strain fet3, stronger effect = lower value 0.996 | S. cerevisiae deletion strains, locus YMR078C, strain ctf18, stronger effect = lower value 1.01 | S. cerevisiae deletion strains, locus YMR125W, strain sto1, stronger effect = lower value 1.02 | S. cerevisiae deletion strains, locus YMR129W, stronger effect = lower value 1 | S. cerevisiae deletion strains, locus YMR205C, strain PFK2, stronger effect = lower value 0.969 | S. cerevisiae deletion strains, locus YMR223W, strain ubp8, stronger effect = lower value 0.992 | S. cerevisiae deletion strains, locus YMR231W, strain pep5, stronger effect = lower value 0.985 | S. cerevisiae deletion strains, locus YMR263W, strain SAP30, stronger effect = lower value 1.01 and 0.992 | S. cerevisiae deletion strains, locus YMR307W, strain GAS1, stronger effect = lower value 0.941 and 0.992 | S. cerevisiae deletion strains, locus YNL067W, strain RPL9B, stronger effect = lower value 1.01 | S. cerevisiae deletion strains, locus YNL071W, strain lat1, stronger effect = lower value 0.975 | S. cerevisiae deletion strains, locus YNL128W, strain TEP1, stronger effect = lower value 1.01 | S. cerevisiae deletion strains, locus YNL153C, strain GIM3, stronger effect = lower value 1.01 | S. cerevisiae deletion strains, locus YNL175C, strain NOP13, stronger effect = lower value 1 | S. cerevisiae deletion strains, locus YNL183C, strain NPR1, stronger effect = lower value 0.939 | S. cerevisiae deletion strains, locus YNL197C, strain WHI3, stronger effect = lower value 0.987 | S. cerevisiae deletion strains, locus YNL209W, strain ssb2, stronger effect = lower value 1.01 | S. cerevisiae deletion strains, locus YNL224C, strain SQS1, stronger effect = lower value 1.04 | S. cerevisiae deletion strains, locus YNL233W, strain BNI4, stronger effect = lower value 1 | S. cerevisiae deletion strains, locus YNL248C, strain rpa49, stronger effect = lower value 0.988 | S. cerevisiae deletion strains, locus YNL250W, strain rad50, stronger effect = lower value 1.02 | S. cerevisiae deletion strains, locus YNL271C, strain bni1, stronger effect = lower value 1.02 | S. cerevisiae deletion strains, locus YNL298W, strain CLA4, stronger effect = lower value 1 | S. cerevisiae deletion strains, locus YNL307C, strain MCK1, stronger effect = lower value 0.994 | S. cerevisiae deletion strains, locus YNL322C, strain KRE1 (second series), stronger effect = lower value 0.993 | S. cerevisiae deletion strains, locus YNL322C, strain KRE1, stronger effect = lower value 1.01 | S. cerevisiae deletion strains, locus YNR049C, strain mso1, stronger effect = lower value 1 | S. cerevisiae deletion strains, locus YNR052C, strain pop2, stronger effect = lower value 1 | S. cerevisiae deletion strains, locus YOL006C, strain TOP1, stronger effect = lower value 1.01 | S. cerevisiae deletion strains, locus YOL012C, strain htz1 1.2 | S. cerevisiae deletion strains, locus YOL147C, strain pex11, stronger effect = lower value 1.01 | S. cerevisiae deletion strains, locus YOR001W, strain rrp6, stronger effect = lower value 0.982 | S. cerevisiae deletion strains, locus YOR061W, strain CKA2, stronger effect = lower value 0.995 | S. cerevisiae deletion strains, locus YOR069W, strain VPS5, stronger effect = lower value 1 | S. cerevisiae deletion strains, locus YOR070C, strain gyp1, stronger effect = lower value 0.996 | S. cerevisiae deletion strains, locus YOR080W, strain dia2, stronger effect = lower value 0.981 | S. cerevisiae deletion strains, locus YOR083W, strain WHI5 (second series), stronger effect = lower value 1.07 | S. cerevisiae deletion strains, locus YOR083W, strain WHI5, stronger effect = lower value 0.954 | S. cerevisiae deletion strains, locus YOR106W, strain vam3, stronger effect = lower value 1 | S. cerevisiae deletion strains, locus YOR136W, strain idh2, stronger effect = lower value 1 | S. cerevisiae deletion strains, locus YOR144C, strain elg1, stronger effect = lower value 1.01 | S. cerevisiae deletion strains, locus YOR184W, strain ser1, stronger effect = lower value 1.02 | S. cerevisiae deletion strains, locus YOR231W, strain MKK1, stronger effect = lower value 0.997 | S. cerevisiae deletion strains, locus YOR265W, strain rbl2, stronger effect = lower value 1 | S. cerevisiae deletion strains, locus YOR270C, strain vph1, stronger effect = lower value 0.996 | S. cerevisiae deletion strains, locus YOR290C, strain snf2, stronger effect = lower value 0.973 | S. cerevisiae deletion strains, locus YOR316C, strain cot1, stronger effect = lower value 1.01 | S. cerevisiae deletion strains, locus YPL051W, strain arl3, stronger effect = lower value 0.99 | S. cerevisiae deletion strains, locus YPL055C, strain LGE1, stronger effect = lower value 0.999 | S. cerevisiae deletion strains, locus YPL078C, strain atp4, stronger effect = lower value 0.971 | S. cerevisiae deletion strains, locus YPL106C, strain sse1, stronger effect = lower value 0.952 | S. cerevisiae deletion strains, locus YPL240C, strain hsp82, stronger effect = lower value 0.992 | S. cerevisiae deletion strains, locus YPL241C, strain CIN2, stronger effect = lower value 0.992 and 1 | S. cerevisiae deletion strains, locus YPL256C, strain CLN2, stronger effect = lower value 0.973 | S. cerevisiae deletion strains, locus YPR119W, strain clb2, stronger effect = lower value 1.01 | S. cerevisiae deletion strains, locus YPR141C, strain kar3, stronger effect = lower value 1.02 | S. cerevisiae deletion strains, locus YPR163C, strain tif3, stronger effect = lower value 1.03 | S. cerevisiae deletion strains, locus YPR167C, strain met16, stronger effect = lower value 1.01 | S. cerevisiae deletion strains, strain wtn01, stronger effect = lower value 1.02 | S. cerevisiae strains, strain wild type, stronger effect = lower value 0.993
